About 83,000 compounds went through this panel and 20% of them were active in at least one assay; those are over-represented in the sample as a whole.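 A percent growth of 40 corresponds to 60% growth inhibition; 0 means no net growth; -100 means all cells died. Active threshold: below 10.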 Calls of active or inactive are those of the source.
test system: HL-60(TB) leukemia; experiment: NCI-60 one-dose screen, 48 h (100 = growth as untreated, 0 = no growth, -100 = all killed); conditions: 10 µM unless noted

Row | SMILES | growth
1 | O=C1C(=O)c2cccnc2-c2ncccc21 | -21% (active)
2 | Cc1ccc2cc3c(N)c4c(C)ccc(C)c4nc3nc2c1 | 12.6% (inactive)
3 | NNC(=O)Oc1c(Cl)cc(Cl)cc1[N+](=O)[O-] | 98.3% (inactive)
4 | CNC1(C#N)CCN(Cc2ccccc2)CC1 | 168% (inactive)
5 | Cn1ccnc1C(=O)/C=C/c1ccc(CC(=O)Nc2ccc(Cl)cc2)cc1 | 5.24% (active)
6 | CCN(Cc1ccc(CN(CC)C(=O)C(Cl)(Cl)Cl)cc1)C(=O)C(Cl)(Cl)Cl | 6.38% (active)
7 | CCCCN(CCCC)CC(CN(CC)CC)OC(=O)Nc1ccccc1 (stereo not drawn) | 84.1% (inactive)
8 | COc1ccc(C(=S)N2CCN(c3cccc(Cl)c3)CC2)cc1 | 130% (inactive)

Reference: PubChem BioAssay (NCI)
